According to PubChem BioAssay:
Active and inactive are the calls of the source. Unless noted, how the calls were made is not given here.

What was measured:
[1] = A549 cell viability effects, profiling panel, calcein-AM fluorescence, 48 h, basal (AID 1162); details: higher = more signal; further: test concentration not given here
[2] = adipocyte viability effects, profiling panel, cell-based, 3T3-L1 adipocytes, calcein-AM fluorescence, 48 h, basal (AID 1163); details: 3T3-L1 adipocytes viability, higher = more signal; further: test concentration not given here
[3] = HepG2 cell viability effects, profiling panel, calcein-AM fluorescence, 48 h, basal (AID 1164); details: higher = more signal; further: test concentration not given here
[4] = MM1S cell viability effects, profiling panel, calcein-AM fluorescence, 48 h, basal (AID 1165); details: higher = more signal;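 further: viability of MM1S multiple myeloma cells under basal unstimulated conditions; test concentration not given here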
[5] = basal RPMI8226 viability, no added stimulus, profiling panel, cell-based, calcein-AM fluorescence, 48 h, PK04 Diversity Set (AID 1166); details: RPMI8226 myeloma viability, higher = more signal;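 further: cells grown under basal conditions without added stimulus; test concentration not given here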
[6] = basal HepG2 mitochondrial membrane potential changes, profiling panel, cell-based, JC-1 fluorescence, 24 h, 100 nL compound (AID 1167); details: higher = more signal; further: test concentration not given here
[7] = basal 3T3-L1 adipocyte mitochondrial potential changes, profiling panel, cell-based, JC-1 fluorescence, 3T3-L1 adipocytes, 24 h, 100 nL compound (AID 1168); details: JC-1 mitochondrial fluorescence, higher = more signal, called active from +8 up or from −8 down; further: test concentration not given here
[8] = basal RPMI8226 mitochondrial membrane potential changes, profiling panel, cell-based, JC-1 fluorescence, 24 h, 100 nL compound (AID 1169); details: RPMI8226 myeloma, JC-1 mitochondrial potential fluorescence, higher = more signal; further: test concentration not given here
[9] = basal MM1S mitochondrial membrane potential changes, profiling panel, cell-based, JC-1 fluorescence, 24 h, 100 nL compound (AID 1170); details: higher = more signal; further: test concentration not given here
[10] = A549 lung cancer cell viability effects, profiling panel, resazurin fluorescence, 24 h, PK04 Diversity Set (AID 1171); details: higher = more signal, called active from +8 up or from −8 down; further: test concentration not given here
[11] = HepG2 liver cancer cell viability effects, profiling panel, resazurin fluorescence, 24 h, PK04 Diversity Set (AID 1172); details: higher = more signal; further: test concentration not given here
[12] = basal S. cerevisiae growth modulation, no modifier, primary screen, OD600, strain BY4716, 24 h, basal condition (AID 1173); details: OD600, 24 h, higher = more signal, called active from +8 up or from −8 down
[13] = MM1S myeloma cell viability, profiling panel, resazurin fluorescence, basal, 24 h, PK04 Diversity Set (AID 1174); details: higher = more signal, called active from +8 up or from −8 down;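 further: MM1S multiple myeloma cell line; test concentration not given here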
[14] = target: Dihydroorotate dehydrogenase (quinone), mitochondrial (Plasmodium falciparum (isolate 3D7)) (UniProt Q08210); experiment: PfDHODH enzyme inhibitors, primary screen, biochemical, C-terminal His tag, absorbance 600 nm (AID 1175); details: DCIP absorbance 600 nm, higher = more signal, called active from +8 up or from −8 down;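 further: recombinant parasite enzyme with a five histidine tag at its C terminus; test concentration not given here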
Chain of Dihydroorotate dehydrogenase (quinone), mitochondrial (Plasmodium falciparum (isolate 3D7)) (Q08210 whole entry, looked up): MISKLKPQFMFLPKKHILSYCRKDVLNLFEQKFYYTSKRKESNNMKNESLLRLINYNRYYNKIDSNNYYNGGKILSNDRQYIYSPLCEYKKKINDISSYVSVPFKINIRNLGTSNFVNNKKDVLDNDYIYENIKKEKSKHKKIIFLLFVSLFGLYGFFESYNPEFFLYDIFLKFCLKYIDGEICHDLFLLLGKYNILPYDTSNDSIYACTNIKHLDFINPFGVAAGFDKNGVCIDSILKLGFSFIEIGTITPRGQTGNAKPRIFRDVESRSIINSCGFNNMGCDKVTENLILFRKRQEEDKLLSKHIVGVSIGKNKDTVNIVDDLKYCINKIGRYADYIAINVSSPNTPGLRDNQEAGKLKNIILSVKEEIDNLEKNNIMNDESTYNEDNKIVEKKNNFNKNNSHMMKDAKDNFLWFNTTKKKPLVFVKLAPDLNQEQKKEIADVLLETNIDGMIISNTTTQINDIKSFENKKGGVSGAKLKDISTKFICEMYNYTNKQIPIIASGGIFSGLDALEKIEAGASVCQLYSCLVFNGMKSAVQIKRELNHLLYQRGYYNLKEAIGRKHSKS

[15] = P. aeruginosa biofilm formation inhibitors, primary screen, strain PAO1, LB-PBS medium, absorbance 600 nm (AID 1176); further: test concentration not given here; details: P. aeruginosa PAO1 growth/biofilm, A600, 12 h; higher = more signal
[16] = S. cerevisiae RM11-1a growth modifiers, primary screen, strain RM11-1a, OD600, basal, 24 h (AID 1177); details: OD600, 24 h, higher = more signal, called active from +8 up or from −8 down;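 further: cultures grown under basal conditions with no added stressor; test concentration not given here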
[17] = E. coli acrAB mutant growth effects, primary screen, E. coli filamentation inducers, strain DRC39, OD650, 24 h (AID 1178); details: higher = more signal, called active from +8 up or from −8 down;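 further: growth measured as culture turbidity by optical density at 650 nm; test concentration not given here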
[18] = E. coli acrAB mutant growth effects, primary screen, E. coli filamentation inducers, strain DRC39, OD650, 48 h (AID 1179);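 further: screen aims at cell division blockers that make cells filament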; details: E. coli DRC39 delta-acrAB growth, higher = more signal, called active from +8 up or from −8 down
[19] = RPMI8226 myeloma cell viability, profiling panel, resazurin fluorescence, basal, 24 h, PK04 Diversity Set (AID 1180); details: higher = more signal;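 further: RPMI8826 multiple myeloma cell line at 5000 cells per well; test concentration not given here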
[20] = target: E3 ubiquitin-protein ligase XIAP (Homo sapiens) (UniProt P98170); experiment: XIAP binders, primary screen, biophysical, small-molecule microarray, fluorescence 635 nm (AID 1181); details: small-molecule microarray binding, higher = more signal;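 further: score merges 667 nm emission and signal to noise over triplicate slides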
Chain of E3 ubiquitin-protein ligase XIAP (Homo sapiens) (P98170 whole entry, looked up): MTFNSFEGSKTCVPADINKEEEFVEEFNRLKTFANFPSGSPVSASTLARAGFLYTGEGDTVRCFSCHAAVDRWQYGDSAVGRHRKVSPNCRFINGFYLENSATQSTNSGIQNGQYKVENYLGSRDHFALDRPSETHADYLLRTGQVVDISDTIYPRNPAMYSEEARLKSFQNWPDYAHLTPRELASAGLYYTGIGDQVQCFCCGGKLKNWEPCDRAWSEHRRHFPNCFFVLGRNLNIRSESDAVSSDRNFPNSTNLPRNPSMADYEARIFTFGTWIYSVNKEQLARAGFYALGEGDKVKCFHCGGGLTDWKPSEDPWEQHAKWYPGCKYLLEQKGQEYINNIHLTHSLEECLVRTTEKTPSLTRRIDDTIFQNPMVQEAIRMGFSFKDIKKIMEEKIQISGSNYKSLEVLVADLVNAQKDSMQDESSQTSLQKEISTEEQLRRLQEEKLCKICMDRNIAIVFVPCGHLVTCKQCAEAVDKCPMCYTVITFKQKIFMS

SMILES | z-score [1] | z-score [2] | z-score [3] | z-score [4] | z-score [5] | z-score [6] | z-score [7] | z-score [8] | z-score [9] | z-score [10] | z-score [11] | z-score [12] | z-score [13] | composite z-score [14] | z-score [15] | z-score [16] | z-score [17] | z-score [18] | z-score [19] | composite z-score [20]
COCCOC(=O)N1C(=O)[C@@]2(c3cc(C#CC4=CCCCC4)ccc31)[C@H](c1ccc(O)cc1)N1[C@H](c3ccccc3)[C@H](c3ccccc3)OC(=O)[C@H]1[C@@H]2C(=O)N1CCCCCCC1 | 1.43 | 1.06 | 0.0785 | -0.278 | -0.641 | -0.926 | 1.37 (inactive) | -0.247 | 0.12 | 0.676 (inactive) | 0.32 | -0.615 (inactive) | 1.17 (inactive) | 0.104 (inactive) | 1.35 (inactive) | 0.19 (inactive) | 0.15 (inactive) | 1.29 (inactive) | 0.768 | -0.445
C=C(CCCC)/C(=C/C[C@@H](OC(=O)c1ccncc1)c1cccc(OCCO)c1)c1cc(C(=O)OC)ccc1OC | 1.25 | -0.209 | 0.872 | -2.25 | -2.99 | 2.91 | 0.244 (inactive) | 0.0948 | -0.132 | 0.767 (inactive) | 1.02 | 0.199 (inactive) | -0.73 (inactive) | -0.757 (inactive) | 1.05 (inactive) | 0.0731 (inactive) | 1.81 (inactive) | 1.33 (inactive) | -0.647 | 0.137
C=CC[C@]1(C(=O)OC)N=C(c2ccc(OCCCO)cc2)O[C@H]1c1ccccc1CN=[N+]=[N-] | -0.844 | 1.51 | -1.09 | -2.04 | -2.24 | -0.000782 | 0.21 (inactive) | -1.01 | 0.734 | -0.179 (inactive) | 0.84 | -4.46 (inactive) | -0.609 (inactive) | 0.632 (inactive) | – | 0.0359 (inactive) | 2.63 (inactive) | 0.604 (inactive) | 0.239 | 0.232
COc1ccc([Si](C)(C)[C@H]2[C@H](CC(=O)N(CCO)Cc3ccccc3)O[C@@]3(C(=O)N(C)c4ccccc43)[C@@H]2C)cc1 | -0.836 | 0.899 | -1.12 | -1.84 | -3.42 | -0.433 | 0.505 (inactive) | -0.965 | -0.176 | 0.221 (inactive) | 0.514 | -1.42 (inactive) | -0.0262 (inactive) | -0.0113 (inactive) | 0.72 (inactive) | 0.11 (inactive) | 0.681 (inactive) | 0.455 (inactive) | 0.216 | 0.001
CCCC=C(CCC)[C@@H](NS(=O)(=O)c1ccc(C(F)(F)F)cc1)c1ccc(-c2ccccc2)cc1 | -0.91 | -0.988 | -0.396 | -0.5 | -2.65 | 0.285 | 0.33 (inactive) | 0.342 | -1.15 | 2.3 (inactive) | 2.18 | 1.05 (inactive) | 1.14 (inactive) | 0.472 (inactive) | -1.16 (inactive) | 1.41 (inactive) | 0.0852 (inactive) | -0.839 (inactive) | 0.719 | 0.0264
Cc1ccc(N2C(=O)c3ccccc3[C@](C)(C(=O)NCC(C)C)[C@@H]2c2ccc(CO)cc2)nc1 | -0.535 | -0.672 | -0.712 | -0.359 | 0.256 | -0.481 | -0.74 (inactive) | -0.0498 | -0.634 | 0.606 (inactive) | 0.1 | 0.726 (inactive) | -0.558 (inactive) | 1.08 (inactive) | 0.14 (inactive) | 1.42 (inactive) | 0.401 (inactive) | -0.247 (inactive) | -0.481 | -0.0095
CC1=C([C@H](O)CCc2ccccc2)[C@H](CO)[C@@H]2C(=O)N(Cc3ccccc3)C(=O)[C@@H]2C1 | -0.286 | -0.0776 | -0.352 | -0.0162 | 0.445 | 0.567 | 0.714 (inactive) | 0.331 | -1.5 | 0.76 (inactive) | 0.325 | -3.02 (inactive) | 0.169 (inactive) | -1.68 (inactive) | 0.0694 (inactive) | 0.0743 (inactive) | 1.6 (inactive) | 0.204 (inactive) | 0.308 | 0.201
CCC#CCN(Cc1ccccc1Br)[C@H](/C=C/c1ccccc1)[C@@H](O)Cc1ccccc1 | 0.178 | -0.0581 | -0.124 | -0.227 | -2.42 | -2.35 | -1.44 (inactive) | -0.608 | -0.32 | 1.36 (inactive) | 1.53 | 0.238 (inactive) | 0.753 (inactive) | 0.514 (inactive) | -0.553 (inactive) | 0.846 (inactive) | 1.19 (inactive) | 0.994 (inactive) | 0.0518 | 0.0101
COc1ccc(-c2cc3c(c(-c4ccccc4)n2)[Si](C(C)C)(C(C)C)O[C@H]3c2ccccc2)cn1 | 0.705 | -0.263 | 0.674 | -1.48 | -1.85 | -1.57 | -0.739 (inactive) | -0.707 | -0.225 | 1.51 (inactive) | 0.158 | 0.509 (inactive) | 0.117 (inactive) | -0.349 (inactive) | 0.35 (inactive) | -0.824 (inactive) | 0.0539 (inactive) | -0.508 (inactive) | 0.184 | 0.113
COc1cc(Cc2cc3c(c(CCc4ccccc4)n2)[Si](C(C)C)(C(C)C)OC3)cc(OC)c1OC | 0.557 | -1.22 | -0.202 | -2.17 | -4.13 | 0.756 | -0.411 (inactive) | -0.799 | -0.234 | 2.12 (inactive) | 1.47 | -0.0438 (inactive) | 0.273 (inactive) | -0.606 (inactive) | 0.726 (inactive) | 0.404 (inactive) | -0.171 (inactive) | 0.365 (inactive) | 0.815 | 0.107
O=C1O[C@H](c2ccccc2)[C@H](c2ccccc2)N2[C@H]1[C@@H](C(=O)Nc1nc3ccccc3s1)[C@]1(C(=O)Nc3ccc(C#CC4=CCCCC4)cc31)[C@H]2c1ccccc1OCCO | -0.639 | 0.313 | -0.557 | -1.63 | -1.07 | -2.86 | -1.06 (inactive) | -0.798 | -1.46 | -0.893 (inactive) | 0.111 | 1.86 (inactive) | -0.912 (inactive) | 0.835 (inactive) | 2.73 (inactive) | 2.71 (inactive) | -1.27 (inactive) | -1.24 (inactive) | -0.711 | 0.0705
CCCNC(=O)[C@@H]1c2ccccc2C(=O)N(C2CCCCC2)[C@H]1c1ccc(CO)cc1 | 0.285 | -0.144 | 0.107 | -0.524 | 0.0117 | 2.29 | 0.00608 (inactive) | -0.192 | -0.401 | 1.58 (inactive) | 0.358 | 1.27 (inactive) | -0.206 (inactive) | 1.05 (inactive) | -0.329 (inactive) | 1.61 (inactive) | 0.619 (inactive) | 0.521 (inactive) | -0.154 | 0.304
COC(=O)[C@H]1[C@@H]2COc3ccccc3[C@H]2N[C@H]1C(=O)OC | 0.0306 | 0.0308 | 0.648 | -1.29 | -0.347 | 0.321 | -0.819 (inactive) | 0.195 | -0.975 | -0.124 (inactive) | 0.0968 | -1.81 (inactive) | -0.586 (inactive) | -16.2 (active) | -0.508 (inactive) | -0.398 (inactive) | 0.226 (inactive) | 0.398 (inactive) | -0.139 | 0.0432
O=C1O[C@H](c2ccccc2)[C@H](c2ccccc2)N2[C@H]1[C@@H](C(=O)NC[C@H](O)c1ccccc1)[C@]1(C(=O)Nc3ccc(C#CC4=CCCCC4)cc31)[C@H]2c1ccc(OCCO)cc1 | 0.0545 | -0.405 | -0.674 | -1.24 | -2.29 | -2.36 | 1.27 (inactive) | -1.34 | -1.52 | -0.527 (inactive) | 0.0374 | 1.17 (inactive) | -2 (inactive) | -0.186 (inactive) | 2.05 (inactive) | 3.28 (inactive) | -0.227 (inactive) | 0.262 (inactive) | -3.18 | -0.316
